From PubChem BioAssay
T cruzi growth-1: T. cruzi intracellular proliferation inhibitors, primary screen, cell-based, beta-gal Tulahuen parasites, NIH3T3 host, luminescence; T. cruzi beta-gal in NIH3T3, GalScreen luminescence, 90 h; inhibition, % at 8.34 µM; 5.9% of 77,000 active; AID 624255, 2012;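 active = mean inhibition above about 93%, with at least 55% of replicates each passing it, limit read from the data, passing the limit was not always enough; inconclusive = only one of those two conditions holds; inactive = neither condition holds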
C diff growth: C. difficile growth inhibitors, primary screen, HTS | Clostridium difficile clinical isolate growth, OD600, 24 h; stronger effect = lower value | growth activity, negative = inhibition, % at 16 µg/mL (by protocol) | 0.25% of 86,000 active | AID 1259249, 2017;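 active = mean growth activity at or below -80% and every replicate also at or below -80%; inconclusive = mean at or below -80% but some replicate above -80%; inactive = mean growth activity above -80%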;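 also: 0% = DMSO wells and -100% = levofloxacin 16 µg/mL wells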
Pf Dd2 inh: P. falciparum Dd2 growth inhibitors, primary screen, SYBR Green fluorescence, single dose replicates | 72 h; stronger effect = lower value | activity change, % at 10 µM | 2.3% of 94,000 active; in the data active = activity change below about -80%; inconclusive = no clear call, values can overlap the other calls
T cruzi growth-2: T. cruzi intracellular proliferation inhibitors, confirmation, cell-based, NIH3T3 host, beta-gal parasite, luminescence, cherry-pick; shares compounds with T cruzi growth-1; T. cruzi beta-gal in NIH3T3, GalScreen luminescence, 90 h; inhibition, % at 8.35 µM; 72% of 5,600 active; AID 651739, 2012;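 active = mean replicate inhibition above about 95% and at least 55% of replicates individually reaching it, limit read from the data; inconclusive = only one of the two criteria is met; inactive = neither criterion is met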
T cruzi growth-3: inhibitors of intracellular T. cruzi replication, confirmation, NIH3T3 host cells, beta-gal parasites, cherry-pick, set 2. shares compounds with T cruzi growth-1. 21% of 5,600 active. inhibition, % at 2.09 µM. T. cruzi beta-gal in NIH3T3, GalScreen luminescence, 90 h. AID 651740, 2012;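 active = mean inhibition above about 95%, with at least 55% of replicates also reaching it, limit read from the data; inconclusive = meets just one of the two conditions; inactive = meets neither condition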;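 also: plate controls were neutral control median for no effect and positive control median for full effect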
NIH3T3 tox: cytotoxicity in mouse NIH/3T3 fibroblasts, confirmation, cytotoxicity control for T. cruzi proliferation inhibitor project, cell-based, cherry-pick, single point | shares compounds with T cruzi growth-1 | NIH/3T3 viability, CellTiter-Glo ATP luminescence, 90 h | cytotoxicity (signal decrease), % at 8.35 µM | 14% of 5,600 active;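 active = mean signal decrease across replicates above about 35% based on untreated-well scatter, with enough replicates individually passing, limit read from the data; inconclusive = no rule stated though some were filed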;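 also: 0% = median of neutral control wells and 100% = median of positive control wells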
NIH3T3 tox 2: NIH/3T3 fibroblast cytotoxicity, confirmation, cytotoxicity control, cell-based, cherry-pick, single point, set 2; inhibition, % at 24.9 µM; 56% of 5,600 active; AID 651744, 2012; NIH/3T3 viability, CellTiter-Glo ATP luminescence, 90 h; shares compounds with T cruzi growth-1;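 active = mean loss of cell viability signal at or above a set limit, and enough replicates individually reaching it; inconclusive = meets only the mean limit or only the replicate share; inactive = meets neither condition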;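 also: 0% = median of neutral control wells and 100% = median of positive control wells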
The depositor's hits bear a star; ? = inconclusive; · = not tested or not shown; ! = a repeat was not active. Most compounds without a hit are left out; they make up all but 6.7% or so of the library.

SMILES | T cruzi growth-1 | C diff growth | Pf Dd2 inh | T cruzi growth-2 | T cruzi growth-3 | NIH3T3 tox | NIH3T3 tox 2
CO[C@@H]1CN(C)C(=O)c2cc(NC(C)=O)ccc2OC[C@@H](C)N(C(=O)c2ccccc2F)C[C@H]1C | -44 | · | 12 | · | · | · | ·
CN(C)C(=O)c1ccc(-c2ccc([C@H]3[C@@H](CO)N4CCCCN(C(=O)C5CC5)C[C@@H]34)cc2)cc1 | 66 | 5 | -23 | · | · | · | ·
C[C@@H]1CCCCO[C@@H](CN(C)C(=O)Nc2ccc(C(F)(F)F)cc2)[C@H](C)CN([C@H](C)CO)C(=O)c2cc(NC(=O)Nc3ccc(F)cc3)ccc2O1 | 95 | 7 | -46 | · | · | · | ·
C/C=C/c1ccc([C@H]2[C@@H](CO)N3CCCCN(S(=O)(=O)c4ccccc4)C[C@@H]23)cc1 | 102* | 2 | 20 | 100* | -16 | 4 | 2
COCCNC(=O)C[C@@H]1C[C@@H]2c3cc(NC(=O)NC4CCCCC4)ccc3O[C@@H]2[C@H](CO)O1 | -12 | · | -2 | · | · | · | ·
O=C(NCC[C@H]1CC[C@H](NC(=O)C2CC2)[C@H](CO)O1)Nc1ccc(C(F)(F)F)cc1 | -29 | -7 | 8 | · | · | · | ·
C[C@H](CO)N1C[C@H](C)[C@H](CN(C)Cc2cccc(O)c2)OCc2cn(nn2)CCCC1=O | ? | 2 | 1 | -13 | 4 | -3 | -6
C[C@@H]1CN([C@@H](C)CO)C(=O)c2cc(NC(=O)Nc3ccc4c(c3)OCO4)ccc2O[C@@H](C)CCCCO[C@H]1CN(C)C(=O)Nc1cccc2ccccc12 | 23 | 10 | -42 | · | · | · | ·
CCCN1C[C@@H](C)[C@@H](OC)CN(C)C(=O)c2ccc(NC(=O)CC)cc2OC[C@@H]1C | 4 | · | · | · | · | · | ·
COc1ccc(-c2cn(CC[C@H]3CC[C@H](NC(=O)CCN4CCCCC4)[C@@H](CO)O3)nn2)cc1 | -39 | · | -2 | · | · | · | ·
C[C@H](CO)N1C[C@H](C)[C@H](CN(C)S(=O)(=O)c2cccs2)OCCCC[C@H](C)Oc2ccc(NC(=O)Nc3ccc4c(c3)OCO4)cc2C1=O | 86* | -4 | -31 | 106* | 53 | 16 | 27*
CC(=O)N(C)C[C@@H]1Oc2cc(/C=C/c3ccccc3)ccc2S(=O)(=O)N([C@@H](C)CO)C[C@H]1C | · | -7 | -23 | · | · | · | ·
C[C@@H]1CN([C@H](C)CO)C(=O)c2cc(NS(=O)(=O)c3ccc(Cl)cc3)ccc2O[C@@H](C)CCCCO[C@H]1CN(C)Cc1ccc2c(c1)OCO2 | 106*! | · | -71 | 97* | 107* | 20 | 104*
CCC(=O)N1CCCCN2[C@@H](CO)[C@H](c3ccc(/C=C/c4ccccc4)cc3)[C@@H]2C1 | 116* | 11 | 10 | 106* | 37 | 43* | 105*
COc1ccc(-c2ccccc2[C@H]2[C@@H](CO)N(C(=O)NC3CCCCC3)[C@H]2C#N)cc1 | · | 9 | -10 | · | · | · | ·
C[C@@H]1CCCCO[C@H](CN(C)Cc2ccc(Cl)c(Cl)c2)[C@@H](C)CN([C@H](C)CO)C(=O)c2cc(N(C)C)ccc2O1 | 86 | · | -65 | · | · | · | ·
CCCNC(=O)[C@H]1[C@H](CO)[C@H]2Cn3c(cccc3=O)[C@@H]1N2C(=O)C1CCC1 | 6 | -1 | 22 | · | · | · | ·
CO[C@@H]1CN(C)C(=O)c2cc(NC(=O)Nc3ccccc3F)ccc2OC[C@@H](C)N(Cc2ccccc2F)C[C@H]1C | 52 | 0 | -66 | · | · | · | ·
COc1ccc2c3c([nH]c2c1)[C@@H](CO)N(Cc1cccc(F)c1)CC31CN(Cc2ccccn2)C1 | · | 0 | ? | · | · | · | ·
CCC(=O)N1C[C@H](C)[C@@H](OC)CN(C)C(=O)c2ccc(NC(=O)c3ccccc3)cc2OC[C@@H]1C | 108* | · | -10 | 8 | -2 | 18 | 6
C[C@H]1CCCCO[C@@H](CN(C)C(=O)Nc2ccc(F)cc2)[C@@H](C)CN([C@@H](C)CO)C(=O)c2cc(NC(=O)c3ccccc3)ccc2O1 | ? | -6 | -65 | ? | 26 | -4 | -2
COCC(=O)N1CCC2(CC1)CN(Cc1ccccc1Cl)[C@@H](CO)c1[nH]c3cc(OC)ccc3c12 | · | 3 | ? | · | · | · | ·
C[C@@H]1CN([C@@H](C)CO)C(=O)c2cccc(NC(=O)c3cnccn3)c2O[C@@H]1CN(C)Cc1ccc2c(c1)OCO2 | 97* | 2 | -33 | 52 | 5 | 29 | 50*
CC(C)C(=O)Nc1ccc2c(c1)C(=O)N(C)[C@H]1CC[C@H](CC(=O)NCc3ccccc3)O[C@@H]1CO2 | 103* | 5 | -40 | 98* | 5 | -9 | -26
C[C@@H]1CN([C@H](C)CO)S(=O)(=O)c2ccc(-c3ccc(F)cc3)cc2O[C@@H]1CN(C)Cc1cccc(F)c1 | 74 | 29 | -8 | · | · | · | ·
SMILES | T cruzi growth-1 | C diff growth | Pf Dd2 inh | T cruzi growth-2 | T cruzi growth-3 | NIH3T3 tox | NIH3T3 tox 2
CCCC(=O)Nc1ccc2c(c1)C(=O)N(C)[C@@H]1CC[C@H](CC(=O)NCC(F)(F)F)O[C@@H]1CO2 | -2 | 3 | 14 | · | · | · | ·
C[C@H]1CN([C@@H](C)CO)C(=O)c2cc(C#CCN(C)C)cnc2O[C@@H]1CN(C)Cc1ccc(-c2ccccc2)cc1 | 108* | -4 | · | 107* | 76 | 19 | 103*
CCCC(=O)Nc1ccc2c(c1)C(=O)N(C)C[C@H](OC)[C@@H](C)CN(S(=O)(=O)c1cn(C)cn1)[C@H](C)CO2 | 44 | · | 14 | · | · | · | ·
CCCc1cn(CC[C@H]2CC[C@@H](NC(=O)Cc3cccnc3)[C@H](CO)O2)nn1 | -37 | -8 | 1 | · | · | · | ·
COc1ccc(C#Cc2ccc([C@@H]3[C@H]4CN(C(=O)Nc5ccc(F)cc5)CCCCN4[C@H]3CO)cc2)cc1 | 1 | 49 | -7 | · | · | · | ·
C[C@H]1CCCCO[C@@H](CN(C)CC2CCCCC2)[C@@H](C)CN([C@@H](C)CO)C(=O)c2cc(NC(=O)Nc3ccc4c(c3)OCO4)ccc2O1 | 99* | -6 | -81* | ? | 109* | 41* | 106*
C[C@@H]1CCCCO[C@@H](CN(C)S(=O)(=O)c2ccccc2)[C@H](C)CN([C@@H](C)CO)C(=O)c2cc(NS(=O)(=O)c3ccccc3)ccc2O1 | 48 | · | 0 | · | · | · | ·
